In PubChem BioAssay:
A number with no mark means an inactive call. The rule behind the calls is not given here.

target: Pantothenate synthetase (Mycobacterium tuberculosis (strain ATCC 25618 / H37Rv)) (UniProt P9WIL5); test: Coupled enzyme confirmation of inhibitors against recombinant Mtb PanC (AID 375); conditions: coupled enzyme assay; at 10 µM, active compounds read high;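 note: 0% = full reaction with vehicle and 100% = no enzyme background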
Sequence (P9WIL5 whole entry, looked up): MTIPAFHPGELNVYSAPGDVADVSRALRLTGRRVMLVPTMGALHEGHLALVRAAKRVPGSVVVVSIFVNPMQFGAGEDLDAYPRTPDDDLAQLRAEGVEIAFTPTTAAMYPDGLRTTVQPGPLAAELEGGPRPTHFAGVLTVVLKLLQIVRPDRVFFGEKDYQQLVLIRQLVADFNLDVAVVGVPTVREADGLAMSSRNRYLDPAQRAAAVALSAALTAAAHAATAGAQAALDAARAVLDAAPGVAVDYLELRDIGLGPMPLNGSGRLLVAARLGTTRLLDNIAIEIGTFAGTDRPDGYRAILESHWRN

Q: How did the inhibition turn out when `COc1ccccc1C1CC(c2ccc(C)cc2)Nc2ncnn21` (stereo not given) was run?
A: Its inhibition is 3%.

Q: With `S=c1[nH]nc(-c2ccco2)n1-c1cccc2ccccc12` as the compound, how does the inhibition read?
A: The inhibition was 0%.

Q: With `N#CC1=C(N)OC(c2ccccc2)=C(C#N)C1c1ccc2c(c1)OCO2` (stereo not given) as the compound, how does the inhibition read?
A: Its inhibition is 0%.

Q: With `CC(C)CCNC(=O)NC(=O)COc1ccccc1C#N` as the compound, how does the inhibition read?
A: Its inhibition is 4%.

Q: `O=C(CCN1CCc2ccccc2C1)Nc1ccc2c(c1)OCO2` was tested. Which inhibition did it give?
A: Its inhibition is 0%.

Q: For `CC1(C)Cc2cccc(OCC(=O)O)c2O1`, which inhibition is on record?
A: The inhibition was 5%.

Q: Which inhibition does the source give for `COc1ccc(OCCN2C(=O)NC(C)(c3ccc(C)cc3)C2=O)cc1` (stereo not given) here?
A: Its inhibition is 1%.

Q: With `CN1CCN(CCCN2c3ccccc3Sc3ccc(C(F)(F)F)cc32)CC1` as the compound, how does the inhibition read?
A: Its inhibition is 1%.

Q: Which inhibition does the source give for `COc1cccc(NC(=O)CSc2nnc(Cc3cccn3C)n2-c2ccc(F)cc2)c1` here?
A: The inhibition was 4%.

Q: Which inhibition does the source give for `CN(C(=O)Cn1c(=O)n(CCCCC(=O)NC2CCCC2)c(=O)c2ccccc21)C1CCCCC1` here?
A: Its inhibition is 0%.

Q: How did the inhibition turn out when `O=C(Cn1nnc(-c2ccccc2)n1)Nc1ccccc1N1CCOCC1` was run?
A: Its inhibition is 0%.

Q: How did the inhibition turn out when `Cc1ccc2cccc(SCC(=O)N3CCOCC3)c2n1` was run?
A: Its inhibition is 5%.

Q: Which inhibition does the source give for `Cc1ccc(-c2nnc(-c3ccc(Br)cc3)o2)o1` here?
A: Its inhibition is 0%.

Q: `CCOC(=O)C1CCN(C(=O)C2CCN(S(=O)(=O)c3cc(Cl)ccc3Cl)CC2)CC1` was tested. Which inhibition did it give?
A: The inhibition was 12%.

Q: With `CCN(C(=O)c1c(OC)cccc1OC)c1nnc(-c2cccnc2)s1` as the compound, how does the inhibition read?
A: The inhibition was 0%.

Q: Which inhibition does the source give for `O=C(NCC(F)(F)F)Nc1cccnc1` here?
A: The inhibition was 7%.

Q: How did the inhibition turn out when `Cc1ccc2nc(-c3ccccn3)cc(C(=O)N3CCN(c4ncccn4)CC3)c2c1` was run?
A: Its inhibition is 3%.

Q: `Cc1cccc(OCc2nc(C#N)c(NCCN(C)C)o2)c1` was tested. Which inhibition did it give?
A: Its inhibition is 1%.

Q: `CC(C)CCN1CC(C(=O)NCc2ccccc2)CC1=O` (stereo not given) was tested. Which inhibition did it give?
A: The inhibition was 0%.

Q: How did the inhibition turn out when `Cn1c(COc2ccccc2)nnc1SCC(=O)Nc1ccc(N2CCOCC2)c(Cl)c1` was run?
A: Its inhibition is 6%.

Q: `O=C(Nc1cc(C(F)(F)F)ccc1Cl)C1CCN(c2nnc(-n3cccc3)s2)CC1` was tested. Which inhibition did it give?
A: The inhibition was 3%.

Q: `CN1CCN(C2=Nc3cc(Cl)ccc3Nc3ccccc32)CC1` was tested. Which inhibition did it give?
A: The inhibition was 8%.

Q: `COc1cccc(N2CCN(c3ncnc4c3[nH]c3ccc(F)cc34)CC2C)c1` (stereo not given) was tested. Which inhibition did it give?
A: The inhibition was 0%.

Q: Which inhibition does the source give for `COc1ccc(S(=O)(=O)N2CCN(c3ccc(C)cc3C)CC2)cc1OC` here?
A: The inhibition was 3%.

Q: Which inhibition does the source give for `CCc1nc(N)c(C#N)c(-c2ccncc2)c1C` here?
A: Its inhibition is 0%.

Q: For `CCCCN(C(=O)c1ccc(Cl)cc1)C1CC2CCC(C1)N2C` (stereo not given), which inhibition is on record?
A: The inhibition was 0%.

Q: Which inhibition does the source give for `CCC(C)(C)NC(=O)C(c1ccco1)N(C(=O)Cn1nnc2ccccc21)c1ccc2c(c1)OCO2` (stereo not given) here?
A: Its inhibition is 0%.

Q: How did the inhibition turn out when `Cc1cc(/C=N/n2cnnc2)c(C)n1-c1ccc(Cl)cc1Cl` was run?
A: Its inhibition is 1%.

Q: With `COc1cccc(N2CCN(CC(=O)NCc3cccs3)CC2)c1` as the compound, how does the inhibition read?
A: The inhibition was 3%.

Q: For `COc1ccc(NC(=O)CSc2nnc(-c3ccncc3)n2CC2CCCO2)c(OC)c1` (stereo not given), which inhibition is on record?
A: Its inhibition is 4%.

Q: With `COC(=O)c1cn(NC(=O)c2cccnc2)c(=O)c2ccccc12` as the compound, how does the inhibition read?
A: The inhibition was 0%.

Q: With `Cc1ccc(-c2nc3cc(NC(=O)C(C)C)ccc3o2)cc1` as the compound, how does the inhibition read?
A: Its inhibition is 0%.

Q: For `Cc1sc2nc3n(c(=O)c2c1C)NC(=O)CC3`, which inhibition is on record?
A: Its inhibition is 0%.

Q: Which inhibition does the source give for `O=C(Cn1ccc2ccccc2c1=O)Nc1ccc2c(c1)OCO2` here?
A: The inhibition was 6%.

Q: How did the inhibition turn out when `O=C(NCc1ccco1)c1cnn2c(C(F)(F)F)cc(-c3ccco3)nc12` was run?
A: The inhibition was 4%.

Q: With `CC(=O)Nc1ccc(N=Cc2ccc[nH]2)cc1` as the compound, how does the inhibition read?
A: The inhibition was 0%.

Q: How did the inhibition turn out when `O=C(NC12CC3CC(CC(C3)C1)C2)c1cncc(O)c1` was run?
A: Its inhibition is 2%.

Q: Which inhibition does the source give for `CCCn1c(=O)c2ccccc2n2c(SCc3cc(=O)n4ccsc4n3)nnc12` here?
A: The inhibition was 0%.

Q: How did the inhibition turn out when `CCc1cccc(NS(=O)(=O)c2c(C)n[nH]c2C)c1` was run?
A: Its inhibition is 0%.

Q: Which inhibition does the source give for `N=c1c(C(=O)NCc2ccc3c(c2)OCO3)cc2c(=O)n3ccccc3nc2n1Cc1cccnc1` here?
A: Its inhibition is 2%.
